# ± gives the standard deviation.
# T1: HaloTag-ATRX ADD domain (163-292)
# T1 chain: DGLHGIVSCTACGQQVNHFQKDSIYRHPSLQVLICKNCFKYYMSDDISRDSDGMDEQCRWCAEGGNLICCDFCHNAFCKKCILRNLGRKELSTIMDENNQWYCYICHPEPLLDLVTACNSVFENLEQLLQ
# B1: H2B 17-29 A V T K A Q K K D G Kac Kac R (peptide)
# chain: AVTKAQKKDGKKR
# B2: H2B 17-29 A V T K A Q K Kac D G Kac Kac R (peptide)
# chain: AVTKAQKKDGKKR
# B3: H2B 17-29 A V T K A Q K Kac D G K K R (peptide)
# chain: AVTKAQKKDGKKR
# B4: H3 1-13 A R T Kme Q T A R Kme S T G G (peptide)
# chain: ARTKQTARKSTGG
# B5: H2B 17-29 A V T K A Q Kac K D G K K R (peptide)
# chain: AVTKAQKKDGKKR
# Columns and labels:
# Assay in all cases: peptide microarray binding signal (635 nm), min-max normalized on array (fraction of array maximum); higher = stronger binding
# [1] = target: T1, HaloTag-ATRX ADD domain (163-292)
# Method: (§1)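 Histone 13-mer peptides were synthesized as cellulose conjugates with a C-terminal 20-atom PEG linker and printed in triplicate on nitrocellulose. The sequence given is the unmodified backbone; PTMs (Kme1/2/3, Kac, Sph/Tph, Rme/Rme2a/Rme2s, Rcit) are listed in the label and the 'peptide modifications' condition. Slides were probed at 4 °C for 1 h with biotin-labelled (HQ)5-HaloTag reader fusions (ATRX-ADD, ING2-PHD) then streptavidin-Alexa647, or with rabbit histone antibodies then anti-rabbit Alexa647. The mean 635 nm signal of the triplicate spots was scaled 0-1 between the lowest and highest values on each array.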
# [2] = target: HaloTag-ING2 PHD (mouse Ing2 200-280)
# Method: as §1
# [3] = target: anti-H3K4me3 antibody ab8580
# Method: as §1
# [4] = target: anti-H3K9me3 antibody ab8898
# Method: as §1
# [5] = peptide region: H2B 17-29, peptide modifications: H2BK27ac H2BK28ac, binder concentration: 1:2,000 dilution
# [6] = peptide region: H2B 17-29, peptide modifications: H2BK27ac H2BK28ac, binder concentration: 1:10,000 dilution
# [7] = peptide region: H2B 17-29, peptide modifications: H2BK24ac H2BK27ac H2BK28ac, binder concentration: 1:2,000 dilution
# [8] = peptide region: H2B 17-29, peptide modifications: H2BK24ac H2BK27ac H2BK28ac, binder concentration: 1:10,000 dilution
# [9] = peptide region: H2B 17-29, peptide modifications: H2BK24ac, binder concentration: 1:2,000 dilution
# [10] = peptide region: H2B 17-29, peptide modifications: H2BK24ac, binder concentration: 1:10,000 dilution
# [11] = peptide region: H3 1-13, peptide modifications: H3K4me1 H3K9me1, binder concentration: 1:2,000 dilution
# [12] = peptide region: H3 1-13, peptide modifications: H3K4me1 H3K9me1, binder concentration: 1:10,000 dilution
# [13] = peptide region: H2B 17-29, peptide modifications: H2BK23ac, binder concentration: 1:2,000 dilution
# [14] = peptide region: H2B 17-29, peptide modifications: H2BK23ac, binder concentration: 1:10,000 dilution
binder,measurement,setting,value
B1,peptide microarray binding signal,"[1]; peptide region: H2B 17-29, peptide modifications: H2BK27ac H2BK28ac, binder concentration: 50 nM",0.0047 ± 0.00043
same,peptide microarray binding signal,"[1]; peptide region: H2B 17-29, peptide modifications: H2BK27ac H2BK28ac, binder concentration: 500 nM",0.00386 ± 0.00024
same,peptide microarray binding signal,"[2]; peptide region: H2B 17-29, peptide modifications: H2BK27ac H2BK28ac, binder concentration: 10 nM",0.00418 ± 6.5e-05
same,peptide microarray binding signal,"[2]; peptide region: H2B 17-29, peptide modifications: H2BK27ac H2BK28ac, binder concentration: 100 nM",0.00276 ± 0.00023
same,peptide microarray binding signal,[3]; [5],0.00017 ± 5.6e-06
same,peptide microarray binding signal,[3]; [6],0.00114 ± 1.2e-05
same,peptide microarray binding signal,[4]; [5],0.000544 ± 3e-05
same,peptide microarray binding signal,[4]; [6],0.0011 ± 4e-05
B2,peptide microarray binding signal,"[1]; peptide region: H2B 17-29, peptide modifications: H2BK24ac H2BK27ac H2BK28ac, binder concentration: 50 nM",0.00295 ± 3.3e-05
same,peptide microarray binding signal,"[1]; peptide region: H2B 17-29, peptide modifications: H2BK24ac H2BK27ac H2BK28ac, binder concentration: 500 nM",0.00638 ± 0.0005
same,peptide microarray binding signal,"[2]; peptide region: H2B 17-29, peptide modifications: H2BK24ac H2BK27ac H2BK28ac, binder concentration: 10 nM",0.0037 ± 7.9e-05
same,peptide microarray binding signal,"[2]; peptide region: H2B 17-29, peptide modifications: H2BK24ac H2BK27ac H2BK28ac, binder concentration: 100 nM",0.00716 ± 0.00073
same,peptide microarray binding signal,[3]; [7],0.000944 ± 5.4e-05
same,peptide microarray binding signal,[3]; [8],0.00108
same,peptide microarray binding signal,[4]; [7],0.000634 ± 9.9e-06
same,peptide microarray binding signal,[4]; [8],0.00098 ± 3e-05
B3,peptide microarray binding signal,"[1]; peptide region: H2B 17-29, peptide modifications: H2BK24ac, binder concentration: 50 nM",0.00295 ± 0.00019
same,peptide microarray binding signal,"[1]; peptide region: H2B 17-29, peptide modifications: H2BK24ac, binder concentration: 500 nM",0.00762 ± 0.00062
same,peptide microarray binding signal,"[2]; peptide region: H2B 17-29, peptide modifications: H2BK24ac, binder concentration: 10 nM",0.00609 ± 0.00052
same,peptide microarray binding signal,"[2]; peptide region: H2B 17-29, peptide modifications: H2BK24ac, binder concentration: 100 nM",0.0283 ± 0.032
same,peptide microarray binding signal,[3]; [9],0.0013 ± 8.9e-05
same,peptide microarray binding signal,[3]; [10],0.000742
same,peptide microarray binding signal,[4]; [9],0.000347 ± 3.5e-06
same,peptide microarray binding signal,[4]; [10],0.000577 ± 6.2e-06
B4,peptide microarray binding signal,"[1]; peptide region: H3 1-13, peptide modifications: H3K4me1 H3K9me1, binder concentration: 50 nM",0.00743 ± 0.00015
same,peptide microarray binding signal,"[1]; peptide region: H3 1-13, peptide modifications: H3K4me1 H3K9me1, binder concentration: 500 nM",0.0134 ± 0.00046
same,peptide microarray binding signal,"[2]; peptide region: H3 1-13, peptide modifications: H3K4me1 H3K9me1, binder concentration: 10 nM",0.105 ± 0.023
same,peptide microarray binding signal,"[2]; peptide region: H3 1-13, peptide modifications: H3K4me1 H3K9me1, binder concentration: 100 nM",0.145 ± 0.024
same,peptide microarray binding signal,[3]; [11],0.0452 ± 0.0073
same,peptide microarray binding signal,[3]; [12],0.0277 ± 0.0056
same,peptide microarray binding signal,[4]; [11],0.00387 ± 0.00011
same,peptide microarray binding signal,[4]; [12],0.00248 ± 0.00012
B5,peptide microarray binding signal,"[1]; peptide region: H2B 17-29, peptide modifications: H2BK23ac, binder concentration: 50 nM",0.00376 ± 0.00013
same,peptide microarray binding signal,"[1]; peptide region: H2B 17-29, peptide modifications: H2BK23ac, binder concentration: 500 nM",0.00514 ± 0.0009
same,peptide microarray binding signal,"[2]; peptide region: H2B 17-29, peptide modifications: H2BK23ac, binder concentration: 10 nM",0.00424 ± 9.6e-05
same,peptide microarray binding signal,"[2]; peptide region: H2B 17-29, peptide modifications: H2BK23ac, binder concentration: 100 nM",0.00666 ± 0.00022
same,peptide microarray binding signal,[3]; [13],0.00051 ± 9.7e-05
same,peptide microarray binding signal,[3]; [14],0.000742
same,peptide microarray binding signal,[4]; [13],0.000498 ± 3.6e-05
same,peptide microarray binding signal,[4]; [14],0.00104 ± 1.1e-05

# — the supplement of paper PMC4022240
